The text below walks through data of PubChem BioAssay AID1626 (SRMLSC, 2009).

In all, about 220,000 compounds went through this assay and about 2,000 (0.91%) were called active. Inconclusive results (about 2%) are left out. Not all results are given here. Results with a measured potency or affinity are listed apart. Unmarked numbers belong to inactive results. Cut-off read from the data, not from the text of the source: inconclusive = inhibition above about 80% without an active follow-up result; inactive = below that; test concentration not stated here.

Broadly, the inhibition is the drop in the measured response relative to a control, in per cent.

This experiment can be described thus: M. tuberculosis H37Rv growth inhibitors, H37Rv strain (AID 1626).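 Note: bacteria incubated seven days before Alamar blue readout; 0% = bacteria only wells and 100% = bacteria with antibiotic wells.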 As to conditions: hits give high values, concentration not given here.
For `c1cncc(-c2nc(-c3ccco3)cs2)c1`, the inhibition was 2.43%.

Consider `Cc1ccc(S(=O)(=O)NC(=O)Nc2cc(C)ccc2F)cc1`, for which the inhibition was -4.28%.

`Cc1ccc(S(=O)(=O)Nc2nc(-c3ccc(F)cc3)cs2)cc1`: the inhibition was -5.33%. The result for `COc1ccccc1N1CCN(C(=O)c2ccc(CN3CCOCC3)cc2)CC1` reads 4.65%.

For `Nc1n[nH]c(-c2cccc([N+](=O)[O-])c2)n1`, the inhibition is 2.42%. Turning to `c1ccc(-c2nc(-c3cccnc3)n[nH]2)cc1`, the inhibition is 4.63%. On to `CCCOc1cccc(C2/C(=C(/O)c3ccc(OC)cc3)C(=O)C(=O)N2CCN(C)C)c1` (stereo not drawn), for which the inhibition is -1.44%.

For `Cc1ccc(NC(=S)NCCSc2ccc(Cl)cc2)c(C)c1`, the inhibition is 17.1%. As to `COc1cc(CNCc2ccccn2)ccc1OCc1ccccc1Cl`, the inhibition is 61%. Take `COc1cc(CNCc2ccccn2)ccc1OCc1cccc(Cl)c1`: the inhibition is 28.4%. With `COc1cc(CNCc2ccccn2)ccc1OCc1ccc(Cl)cc1`, the inhibition is 31.7%. `COc1cc(CNCc2ccccn2)ccc1OCc1c(Cl)cccc1Cl`: the inhibition was 56.6%. Next, `Cc1nnc(NC(=O)NCN2C(=O)C3C4C=CC(C4)C3C2=O)s1` (stereo not drawn): -8.61%. For `CCN(CC)P(=O)(Oc1ccccc1)Oc1ccccc1`, the inhibition is 7.92%. Next, `C#CCOCCOCCOCCNc1nc(N2CCN(C(=O)[C@H](C(C)C)n3cc(CCO)nn3)CC2)nc(N2CCN(C(=O)[C@H]([C@@H](C)CC)n3cc(CCCCN)nn3)CC2)n1`: 1.48%. In the case of `Cc1cccc2nc(-c3cccc(NC(=O)Cc4ccccc4)c3)cn12`, the inhibition is 10.1%. Next, `c1cncc(CSc2nnc3ccc(-c4ccco4)nn23)c1`: -0.26%. For `Cc1ccc(NC(=O)CSc2nnnn2C)cc1S(=O)(=O)N(C)C`, the inhibition was -2.13%. Regarding `O=C(CSc1ncn[nH]1)Nc1ccc([N+](=O)[O-])cc1Br`, the inhibition was 10.6%. Turning to `Nc1nc(SCC(=O)Nc2ccc(Br)cc2F)n[nH]1`, the inhibition was 0.13%.

For `CN(C)CCCCOc1ccc(Br)cc1Cl`, the inhibition is 6.22%. The result for `CCCCOc1ccc(-c2c(C#N)c(N)nc(SCC(N)=O)c2C#N)cc1` reads -5.04%; that for `CCCCOC(=O)CSc1nc(N)c(C#N)c(-c2ccc(OCC)cc2)c1C#N`, 57.9%; that for `CC(C)OC(=O)CSc1nc(N)c(C#N)c(-c2ccco2)c1C#N`, 53.1%. For `N#Cc1c(N)nc(SCC(=O)OCc2ccccc2)c(C#N)c1-c1ccco1`, the inhibition is 74%. Turning to `CC(C)OC(=O)CSc1nc(N)c(C#N)c(-c2cccs2)c1C#N`, the inhibition is 40.9%.

For the molecule `CCOC(=O)CC(=O)CSc1nc(N)c(C#N)c(-c2ccc(F)cc2)c1C#N`, the inhibition is -2.96%. Consider `CCOC(=O)CC(=O)CSc1nc(N)c(C#N)c(-c2ccc(Cl)cc2)c1C#N`, for which the inhibition was -8.64%. For the molecule `CC(=O)CSc1nc(N)c(C#N)c(-c2cccs2)c1C#N`, the inhibition is -7.14%. For the molecule `Cc1ccc(-n2c(O)c(C=NCCN3CCOCC3)c(=O)[nH]c2=O)cc1`, the inhibition was 2.96%.

For `CCCc1nnc(NC(=O)Nc2ccc(OC)cc2)s1`, the inhibition is -1.18%. As for `COc1ccc(S(=O)(=O)N2CCOCC2)cc1Cl`, the inhibition was 5.97%. In the case of `Cc1ccc(N2C(=O)NC(=O)/C(=C/c3cnn(-c4ccc(C)cc4)c3)C2=O)cc1`, the inhibition is 79.9%. Consider `CCCN1C(=O)c2cc(C(=O)Nc3ccc(OC)c(OC)c3)ccc2C1Nc1ccc(OC)c(OC)c1` (stereo not drawn), for which the inhibition was 4.17%. The result for `CCn1cc(C(=O)N2CCCCC2)c2ccccc21` reads -0.75%; that for `Cn1c(=O)oc2cc(S(=O)(=O)N3CCC4(CC3)OCCO4)ccc21`, -6.19%; that for `O=C(CSc1nnc(-c2ccncc2)n1Cc1ccco1)OC1CCCCC1`, 0.38%. Next, `CCC(C)(C)n1nnnc1C(c1ccncc1)N1CCN(c2cccc(OC)c2)CC1` (stereo not drawn): -11.7%. In the case of `Cc1cc(NC(=O)CSc2nc(C(C)C)nc3sc(C)c(C)c23)no1`, the inhibition was -4.44%. In the case of `Cc1cc(NC(=O)CSc2nc(C3CC3)nc3sc4c(c23)CCC(C)C4)no1` (stereo not drawn), the inhibition is -2.86%.

Take `Cc1nc(SCC(=O)NCc2ccco2)c2c3c(sc2n1)CCCC3`: the inhibition is -8.98%. Take `Cc1cc(NC(=O)CSc2nc(C(C)C)nc3c2c(=O)n(C)c(=O)n3C)no1`: the inhibition was -4.22%.

Regarding `COc1ccccc1/C=C/C(=O)NCC(=O)N/N=C/c1ccccc1[N+](=O)[O-]`, the inhibition is -1.7%.

`CN(C)S(=O)(=O)c1ccc(C(=O)OCC(=O)Nc2sc3c(c2C#N)CCCCC3)cc1`: the inhibition is -0.67%. For `CC(C)(C)c1ccc(-c2noc(-c3ccc4c(c3)CCO4)n2)cc1`, the inhibition is 10.1%. Consider `Nc1c(N(CCO)C(=O)COc2ccc(Cl)cc2)c(=O)[nH]c(=O)n1Cc1ccccc1`, for which the inhibition was -6.77%. As to `Cc1ccc(Nc2nc(N)c([N+](=O)[O-])c(N3CCC(C)CC3)n2)cc1C`, the inhibition was 10.8%. Regarding `O=c1cc(NCc2ccccc2)nc2ccccn12`, the inhibition was 4.08%.

Turning to `O=C(CSc1ccccn1)Nc1ccc2c(c1)C(=O)c1ccccc1C2=O`, the inhibition was 2.78%. In the case of `Cn1ccnc1SCC(=O)Nc1ccc2ccccc2c1`, the inhibition was 11.1%. As to `O=C(CSc1ccccn1)Nc1ccc(NC(=O)CSc2ccccn2)cc1`, the inhibition was -2.88%. Consider `COc1ccc(NC(=O)CSc2ccccn2)cc1`, for which the inhibition is 7.31%. Consider `COc1cccc(NC(=O)CSc2ccccn2)c1`, for which the inhibition is -1.36%. Next, `O=C(CSc1ccccc1)Nc1ccncc1`: 0.82%; `COc1ccc(NC(=O)CSc2ccccn2)cc1OC`: -4.19%. As to `CC(=O)Nc1ccc(NC(=O)CSc2ccccn2)cc1`, the inhibition was 7.17%. As for `O=C(NCc1ccccn1)/C(=N/O)c1ccccc1`, the inhibition was 1.57%. Regarding `COc1ccc(N2C(=O)NC(NC(=O)c3cccnc3)(C(F)(F)F)C2=O)cc1` (stereo not drawn), the inhibition is -4.91%. Take `Cc1nccc(-c2cc(-c3ccc(Cl)cc3Cl)no2)n1`: the inhibition is 0.59%.

In the case of `Cc1onc(-c2ccccc2)c1C(=O)NNC(=S)NC(=O)/C=C/c1cccs1`, the inhibition was 5.26%.

On to `O=C(N/N=C/c1cc([N+](=O)[O-])ccc1O)C1CC1`, for which the inhibition is 9.15%.

With `Cc1nn(-c2ccc(F)cc2)c2sc(C(=O)OC3CCOC3=O)cc12` (stereo not drawn), the inhibition is -1.05%. As to `Cc1ccc(S(=O)(=O)Nc2ccc3c(c2)nc(C)n3C)cc1`, the inhibition is 2.7%.

On to `COc1ccc(/C=C2\Cc3ccccc3C2=O)cc1OC`, for which the inhibition is 4.06%.

In the case of `COc1ccc(/C=C2/CCc3ccccc3C2=O)cc1OC`, the inhibition is 5.56%.

Turning to `CNc1ccc(/C=C2\COc3ccccc3C2=O)cc1[N+](=O)[O-]`, the inhibition is 10.8%. Next, `COc1cc(/C=C2\COC/C(=C\c3cc(OC)c(OC)c(OC)c3)C2=O)cc(OC)c1OC`: 21.1%; `O=C1/C(=C/c2cccs2)COc2ccccc21`: 4.75%. For `COc1cc(/C=C2/CC/C(=C/c3ccc(O)c(OC)c3)C2=O)ccc1O`, the inhibition is -0.8%. Regarding `CCC(C)NC(=O)CSc1nc2ccccc2c(=O)n1CCCC(=O)NCC1CCCO1` (stereo not drawn), the inhibition was -0.9%. In the case of `Cc1nn(Cc2ccccc2)c(Cl)c1C(=O)OCC#N`, the inhibition was 2.96%. The result for `Cc1cccc(NC(=O)CSc2ccc(C(N)=O)cc2[N+](=O)[O-])c1C` reads -7.31%.

Regarding `O=C(O)CCC(=O)Nc1ccccc1C(=O)NCc1ccco1`, the inhibition was -1.28%. `Cc1ccc(NC(=S)N/N=C2/CCCCc3ccccc32)cc1`: the inhibition was -0.29%. On to `COc1ccc2nc(NC(=O)CSc3nnc(-c4ccoc4C)n3C)sc2c1`, for which the inhibition is 0.74%.

In the case of `COCCOC(=O)c1c(NC(=O)CN2CCc3ccccc32)sc(C(N)=O)c1C`, the inhibition was 6.77%. Turning to `CCn1cc(C(=O)O)c(=O)c2cnc(N3CCN(C(=S)Nc4ccccc4C(F)(F)F)CC3)nc21`, the inhibition is -8%. In the case of `O=C(O)C(Cc1c[nH]c2ccccc12)N1Cc2ccccc2C1=O` (stereo not drawn), the inhibition is -8.14%. `CC(C)CNC(=O)NC1C(NC(=O)NCC(C)C)N(C)C(=O)N1C` (stereo not drawn): the inhibition was -2.11%. Take `O=C(Nc1ccc(N2CCOCC2)cc1)c1cc2c(s1)CCCC2`: the inhibition was -7.27%. Consider `COc1ccc2nc(/N=C\N(C)C)sc2c1`, for which the inhibition is 5.98%. As to `COc1ccc2nc(N=Nc3c(O)ccc4ccccc34)sc2c1`, the inhibition is 13.7%.

In the case of `CC(C)(C)C(=O)NNC(=O)c1cc2sccc2s1`, the inhibition was 13.2%. For `CCCS/C(N)=N/N=C/c1ccccc1O`, the inhibition was 4.15%.

Regarding `CCOc1ccccc1C(=O)N1CCN(C(c2ccccc2)c2ccccc2)CC1`, the inhibition was 0.97%. The result for `CC(=O)c1ccccc1OCC(O)CN1CCN(CCN2C(=O)c3cccc4cccc(c34)C2=O)CC1` (stereo not drawn) reads 39.8%. Next, `CC1=CC(=O)N(c2ccc(C)cc2)C1c1ccc(Cl)cc1` (stereo not drawn): 11.2%; `Cc1ccc2c(c1)c1c(n2CC(O)CNC(C)(C)C)CCCC1` (stereo not drawn): 3.21%.

As for `Cc1ccc2c(c1)c1c(n2CC(O)CNC2CCCC2)CCCC1` (stereo not drawn), the inhibition is 27.5%. The result for `COc1ccc(OC)c(NC(=O)CCc2c[nH]c3ccccc23)c1` reads 11.6%.

Turning to `CCSc1nnc(-c2ccc(OC)cc2)o1`, the inhibition is 10.5%. Take `COc1ccc(-c2nnc(NC(=O)C(C)C)o2)cc1`: the inhibition is 28.3%.

Consider `Cc1ccc(NC(=O)Nc2nnc(-c3ccccc3)o2)cc1`, for which the inhibition is 3.09%. In the case of `COc1ccc(NC(=O)c2cc(Cl)ccc2Cl)c([N+](=O)[O-])c1`, the inhibition is 0.17%. The result for `COc1ccc(Oc2ccc(NC(=O)c3ccccc3C)cc2)cc1` reads 9.33%; that for `COc1ccc(-c2nnc(NC(=O)C3CC3)o2)cc1`, 14.1%; that for `Cc1ccccc1C(=O)Nc1nnc(-c2ccncc2)o1`, 1.04%. With `Cc1ccccc1C(=O)Nc1nnc(-c2cccnc2)o1`, the inhibition is 20.8%.
